# Laboratory results reported in PMC7862700, “An all-to-all approach to the identification of sequence-specific readers for epigenetic DNA modifications on cytosine”.
# Tests used:
# Test in all cases: DAPPL (digital affinity profiling via proximity ligation, sequencing); 10 mM Tris-HCl pH 7.5, 50 mM NaCl, 1 mM DTT, 4% glycerol, room temperature, 30 min; GST-TFs on glutathione beads, 16-mer random dsDNA library, 0.1% formaldehyde crosslink after washing; high values mean tight binding
# [1] = molecular target: T1, FLI1 (Homo sapiens, UniProt Q01543 1-452); settings: protein: recombinant; tags: N-terminal GST; dsDNA, one strand shown
# T1 sequence: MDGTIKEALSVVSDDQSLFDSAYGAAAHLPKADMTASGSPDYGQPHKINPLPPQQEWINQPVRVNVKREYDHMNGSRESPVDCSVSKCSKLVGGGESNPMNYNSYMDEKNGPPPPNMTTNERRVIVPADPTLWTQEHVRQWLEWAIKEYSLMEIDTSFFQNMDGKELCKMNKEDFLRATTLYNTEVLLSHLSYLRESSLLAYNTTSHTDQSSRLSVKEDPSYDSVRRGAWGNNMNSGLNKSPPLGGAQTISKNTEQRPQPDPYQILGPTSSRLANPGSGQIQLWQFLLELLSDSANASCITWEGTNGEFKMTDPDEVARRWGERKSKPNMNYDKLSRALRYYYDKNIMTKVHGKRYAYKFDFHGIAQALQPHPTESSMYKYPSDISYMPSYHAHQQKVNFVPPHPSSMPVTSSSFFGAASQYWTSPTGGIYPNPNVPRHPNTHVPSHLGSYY
# Summary of the method: (§1)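 Each value of binding signal is a hexamer's read frequency for a factor divided by the same hexamer's frequency in the tag-only sample. Barcoded, bead-captured GST fusions of human transcription factors made in yeast were pooled with that sample and incubated with 200 nmole of a random double-stranded 16-mer DNA library in Tris/NaCl/DTT/glycerol buffer at room temperature for 30 min. Washing, 0.1% formaldehyde crosslinking, proximity ligation, PCR and Illumina NextSeq500 sequencing followed.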
# [2] = molecular target: T2, ELK1 (Homo sapiens, UniProt P19419 1-428); settings: protein: recombinant; tags: N-terminal GST; dsDNA, one strand shown
# T2 sequence: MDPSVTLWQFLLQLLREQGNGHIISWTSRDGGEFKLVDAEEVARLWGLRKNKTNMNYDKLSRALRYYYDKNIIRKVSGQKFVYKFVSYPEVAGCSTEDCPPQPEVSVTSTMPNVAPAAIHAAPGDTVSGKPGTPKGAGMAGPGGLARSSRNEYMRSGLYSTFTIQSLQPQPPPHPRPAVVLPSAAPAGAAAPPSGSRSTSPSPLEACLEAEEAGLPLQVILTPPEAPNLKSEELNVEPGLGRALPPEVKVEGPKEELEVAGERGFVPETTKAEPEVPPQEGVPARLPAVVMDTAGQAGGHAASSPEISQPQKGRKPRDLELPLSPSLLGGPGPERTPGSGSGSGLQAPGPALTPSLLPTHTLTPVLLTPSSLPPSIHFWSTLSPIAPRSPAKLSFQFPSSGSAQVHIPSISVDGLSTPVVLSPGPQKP
# Summary of the method: as §1
# [3] = molecular target: T3, GABPA (Homo sapiens, UniProt Q06546 1-454); settings: protein: recombinant; tags: N-terminal GST; dsDNA, one strand shown
# T3 sequence: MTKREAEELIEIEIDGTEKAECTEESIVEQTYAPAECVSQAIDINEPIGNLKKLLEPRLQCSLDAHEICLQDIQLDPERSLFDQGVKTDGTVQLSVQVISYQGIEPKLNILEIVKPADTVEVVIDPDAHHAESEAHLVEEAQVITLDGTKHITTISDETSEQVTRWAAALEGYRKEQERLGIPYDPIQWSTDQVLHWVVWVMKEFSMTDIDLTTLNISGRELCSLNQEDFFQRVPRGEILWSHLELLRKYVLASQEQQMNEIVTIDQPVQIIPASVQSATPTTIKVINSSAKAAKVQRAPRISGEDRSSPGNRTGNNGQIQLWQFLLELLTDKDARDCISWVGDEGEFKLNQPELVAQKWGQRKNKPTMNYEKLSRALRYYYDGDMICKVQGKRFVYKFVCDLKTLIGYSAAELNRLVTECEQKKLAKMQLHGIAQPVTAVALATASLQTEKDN
# Summary of the method: as §1
# [4] = molecular target: T4, ERG (Homo sapiens, UniProt P11308 1-479); settings: protein: recombinant; tags: N-terminal GST; dsDNA, one strand shown
# T4 sequence: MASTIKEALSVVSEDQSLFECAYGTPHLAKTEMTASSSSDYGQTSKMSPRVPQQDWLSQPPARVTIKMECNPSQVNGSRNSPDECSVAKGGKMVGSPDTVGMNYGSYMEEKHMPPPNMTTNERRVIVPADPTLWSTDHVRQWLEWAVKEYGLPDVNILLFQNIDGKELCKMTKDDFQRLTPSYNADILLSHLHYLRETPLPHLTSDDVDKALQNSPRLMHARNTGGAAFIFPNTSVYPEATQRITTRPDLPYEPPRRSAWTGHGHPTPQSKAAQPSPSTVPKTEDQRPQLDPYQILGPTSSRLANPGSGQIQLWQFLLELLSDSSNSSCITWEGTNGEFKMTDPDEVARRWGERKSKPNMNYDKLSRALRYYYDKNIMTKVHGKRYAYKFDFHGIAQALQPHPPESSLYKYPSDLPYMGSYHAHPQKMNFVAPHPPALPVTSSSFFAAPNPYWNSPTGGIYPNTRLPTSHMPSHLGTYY
# Summary of the method: as §1
# [5] = molecular target: ELF1 (Homo sapiens, UniProt P32519 1-619); settings: protein: recombinant; tags: N-terminal GST; dsDNA, one strand shown
# Sequence of ELF1 (P32519 whole entry): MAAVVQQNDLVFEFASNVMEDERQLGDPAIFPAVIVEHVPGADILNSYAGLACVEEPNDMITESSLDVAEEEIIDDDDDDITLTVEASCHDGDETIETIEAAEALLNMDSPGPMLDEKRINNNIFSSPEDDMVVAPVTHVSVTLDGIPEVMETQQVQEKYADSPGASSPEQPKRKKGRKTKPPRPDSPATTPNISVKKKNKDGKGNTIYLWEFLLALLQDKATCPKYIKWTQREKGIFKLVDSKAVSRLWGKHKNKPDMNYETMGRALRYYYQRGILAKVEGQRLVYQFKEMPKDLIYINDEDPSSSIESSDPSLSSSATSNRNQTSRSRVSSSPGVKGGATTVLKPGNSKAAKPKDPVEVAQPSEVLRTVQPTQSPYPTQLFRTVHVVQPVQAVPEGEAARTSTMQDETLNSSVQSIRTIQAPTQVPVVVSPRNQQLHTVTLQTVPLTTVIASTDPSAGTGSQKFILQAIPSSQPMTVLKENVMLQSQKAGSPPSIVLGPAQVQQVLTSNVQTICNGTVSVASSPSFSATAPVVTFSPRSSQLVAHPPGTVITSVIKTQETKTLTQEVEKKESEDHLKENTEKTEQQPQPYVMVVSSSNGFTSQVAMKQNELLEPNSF
# Summary of the method: as §1
# [6] = molecular target: T5, EHF (Homo sapiens, UniProt Q9NZC4 1-300); settings: protein: recombinant; tags: N-terminal GST; dsDNA, one strand shown
# T5 sequence: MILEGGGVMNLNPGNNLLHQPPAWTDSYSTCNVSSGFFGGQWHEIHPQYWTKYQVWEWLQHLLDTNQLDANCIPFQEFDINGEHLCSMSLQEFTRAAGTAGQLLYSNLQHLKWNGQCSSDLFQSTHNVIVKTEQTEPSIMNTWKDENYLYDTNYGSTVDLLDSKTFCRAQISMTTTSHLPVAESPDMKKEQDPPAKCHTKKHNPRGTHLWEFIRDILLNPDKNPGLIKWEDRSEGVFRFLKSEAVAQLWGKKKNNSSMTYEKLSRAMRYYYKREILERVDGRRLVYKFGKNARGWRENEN
# Summary of the method: as §1
# [7] = molecular target: SPI1 (Homo sapiens, UniProt P17947 1-270); settings: protein: recombinant; tags: N-terminal GST; dsDNA, one strand shown
# Summary of the method: as §1
# [8] = molecular target: SPIB (Homo sapiens, UniProt Q01892 1-262); settings: protein: recombinant; tags: N-terminal GST; dsDNA, one strand shown
# Sequence of SPIB (Q01892 whole entry): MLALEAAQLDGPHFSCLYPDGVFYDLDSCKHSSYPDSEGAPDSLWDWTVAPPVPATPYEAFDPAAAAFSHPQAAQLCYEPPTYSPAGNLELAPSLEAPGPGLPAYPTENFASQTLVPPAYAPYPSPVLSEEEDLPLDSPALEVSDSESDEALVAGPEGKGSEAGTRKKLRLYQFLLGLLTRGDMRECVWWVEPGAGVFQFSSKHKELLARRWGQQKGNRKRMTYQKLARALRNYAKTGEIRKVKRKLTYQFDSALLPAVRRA
# Summary of the method: as §1
# [9] = molecular target: T6, ELK3 (Homo sapiens, UniProt P41970 1-407); settings: protein: recombinant; tags: N-terminal GST; dsDNA, one strand shown
# T6 sequence: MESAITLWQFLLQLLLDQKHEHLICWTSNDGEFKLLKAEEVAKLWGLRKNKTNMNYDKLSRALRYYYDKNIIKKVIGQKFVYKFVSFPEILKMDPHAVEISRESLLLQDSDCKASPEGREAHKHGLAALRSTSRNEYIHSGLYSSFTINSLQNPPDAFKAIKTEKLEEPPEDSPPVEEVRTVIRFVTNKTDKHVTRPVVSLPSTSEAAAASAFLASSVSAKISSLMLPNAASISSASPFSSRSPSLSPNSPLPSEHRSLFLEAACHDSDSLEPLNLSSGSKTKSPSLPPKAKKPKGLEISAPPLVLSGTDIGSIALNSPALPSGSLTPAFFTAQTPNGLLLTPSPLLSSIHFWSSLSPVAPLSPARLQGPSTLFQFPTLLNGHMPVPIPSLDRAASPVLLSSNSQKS
# Summary of the method: as §1
# [10] = molecular target: ETV5 (Homo sapiens, UniProt P41161 1-510); settings: protein: recombinant; tags: N-terminal GST; dsDNA, one strand shown
# Sequence of ETV5 (P41161 whole entry): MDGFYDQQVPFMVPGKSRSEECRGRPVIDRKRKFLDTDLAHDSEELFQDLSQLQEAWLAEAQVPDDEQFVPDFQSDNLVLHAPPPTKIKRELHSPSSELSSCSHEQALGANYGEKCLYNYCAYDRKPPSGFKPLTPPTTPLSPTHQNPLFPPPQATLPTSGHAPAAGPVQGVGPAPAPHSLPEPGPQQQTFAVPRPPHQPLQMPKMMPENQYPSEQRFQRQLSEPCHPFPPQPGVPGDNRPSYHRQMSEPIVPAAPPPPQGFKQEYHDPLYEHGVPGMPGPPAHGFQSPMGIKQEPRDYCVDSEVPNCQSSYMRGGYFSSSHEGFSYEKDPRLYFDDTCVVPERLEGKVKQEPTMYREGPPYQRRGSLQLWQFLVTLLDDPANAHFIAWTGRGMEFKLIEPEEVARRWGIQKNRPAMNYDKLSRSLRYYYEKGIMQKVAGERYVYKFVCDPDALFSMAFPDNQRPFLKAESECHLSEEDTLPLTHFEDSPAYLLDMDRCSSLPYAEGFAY
# Summary of the method: as §1
# [11] = molecular target: HSF1 (Homo sapiens, UniProt Q00613 1-529); settings: protein: recombinant; tags: N-terminal GST; chain copies: 3; dsDNA, one strand shown
# Sequence of HSF1 (Q00613 whole entry): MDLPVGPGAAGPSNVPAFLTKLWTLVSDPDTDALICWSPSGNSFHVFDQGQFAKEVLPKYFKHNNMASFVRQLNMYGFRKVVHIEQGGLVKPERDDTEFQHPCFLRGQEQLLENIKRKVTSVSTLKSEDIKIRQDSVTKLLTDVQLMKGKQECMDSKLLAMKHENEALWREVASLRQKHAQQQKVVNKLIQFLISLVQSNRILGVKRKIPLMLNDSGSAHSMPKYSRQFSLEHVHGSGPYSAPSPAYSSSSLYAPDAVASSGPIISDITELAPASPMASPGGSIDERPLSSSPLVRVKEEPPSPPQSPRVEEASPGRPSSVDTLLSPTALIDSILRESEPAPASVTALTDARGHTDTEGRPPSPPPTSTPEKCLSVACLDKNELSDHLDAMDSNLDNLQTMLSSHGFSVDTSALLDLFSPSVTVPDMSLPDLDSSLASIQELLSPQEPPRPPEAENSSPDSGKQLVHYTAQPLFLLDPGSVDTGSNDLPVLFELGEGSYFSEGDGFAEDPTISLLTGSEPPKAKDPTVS
# Summary of the method: as §1
# [12] = molecular target: T7, SPIC (Homo sapiens, UniProt Q8N5J4 1-248); settings: protein: recombinant; tags: N-terminal GST; dsDNA, one strand shown
# T7 sequence: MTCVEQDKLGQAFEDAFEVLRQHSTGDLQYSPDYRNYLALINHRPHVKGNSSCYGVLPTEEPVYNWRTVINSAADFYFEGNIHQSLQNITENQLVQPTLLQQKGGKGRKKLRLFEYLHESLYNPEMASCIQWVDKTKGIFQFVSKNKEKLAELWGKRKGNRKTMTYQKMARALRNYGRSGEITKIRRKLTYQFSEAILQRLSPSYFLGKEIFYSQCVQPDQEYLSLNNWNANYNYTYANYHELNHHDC
# Summary of the method: as §1
# [13] = molecular target: ELF4 (Homo sapiens, UniProt Q99607 1-663); settings: protein: recombinant; tags: N-terminal GST; dsDNA, one strand shown
# Sequence of ELF4 (Q99607 whole entry): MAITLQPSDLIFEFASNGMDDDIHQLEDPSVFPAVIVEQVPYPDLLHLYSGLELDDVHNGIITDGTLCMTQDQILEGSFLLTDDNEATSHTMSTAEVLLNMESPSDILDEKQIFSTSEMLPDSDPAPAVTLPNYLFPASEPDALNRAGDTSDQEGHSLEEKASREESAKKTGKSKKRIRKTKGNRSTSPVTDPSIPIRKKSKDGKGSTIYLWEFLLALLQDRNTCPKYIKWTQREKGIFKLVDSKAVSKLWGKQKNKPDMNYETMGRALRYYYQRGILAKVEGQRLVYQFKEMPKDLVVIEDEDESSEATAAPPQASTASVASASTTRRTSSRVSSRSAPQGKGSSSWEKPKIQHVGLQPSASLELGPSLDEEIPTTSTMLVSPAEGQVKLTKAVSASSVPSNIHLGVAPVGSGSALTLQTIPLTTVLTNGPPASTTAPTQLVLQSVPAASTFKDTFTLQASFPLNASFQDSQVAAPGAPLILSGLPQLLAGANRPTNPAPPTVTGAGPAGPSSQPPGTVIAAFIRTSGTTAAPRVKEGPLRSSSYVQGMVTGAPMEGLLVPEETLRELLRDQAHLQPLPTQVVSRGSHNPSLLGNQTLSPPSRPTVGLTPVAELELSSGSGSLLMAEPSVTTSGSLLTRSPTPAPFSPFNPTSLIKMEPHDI
# Summary of the method: as §1
# [14] = molecular target: T8, ELK4 (Homo sapiens, UniProt P28324-2 1-405); settings: protein: recombinant; tags: N-terminal GST; dsDNA, one strand shown
# T8 sequence: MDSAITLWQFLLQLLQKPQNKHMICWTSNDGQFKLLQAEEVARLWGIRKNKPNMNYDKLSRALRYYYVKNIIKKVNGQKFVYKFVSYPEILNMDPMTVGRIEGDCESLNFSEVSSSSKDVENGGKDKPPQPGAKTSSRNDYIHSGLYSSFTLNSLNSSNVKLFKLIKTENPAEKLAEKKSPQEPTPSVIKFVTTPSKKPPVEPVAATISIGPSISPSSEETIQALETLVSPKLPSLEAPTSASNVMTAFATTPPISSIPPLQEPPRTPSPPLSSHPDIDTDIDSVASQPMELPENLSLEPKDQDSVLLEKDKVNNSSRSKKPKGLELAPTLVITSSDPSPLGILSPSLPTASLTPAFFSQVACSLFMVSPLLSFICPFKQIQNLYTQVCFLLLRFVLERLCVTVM
# Summary of the method: as §1
# [15] = molecular target: T9, ETV2 (Homo sapiens, UniProt O00321 1-342); settings: protein: recombinant; tags: N-terminal GST; dsDNA, one strand shown
# T9 sequence: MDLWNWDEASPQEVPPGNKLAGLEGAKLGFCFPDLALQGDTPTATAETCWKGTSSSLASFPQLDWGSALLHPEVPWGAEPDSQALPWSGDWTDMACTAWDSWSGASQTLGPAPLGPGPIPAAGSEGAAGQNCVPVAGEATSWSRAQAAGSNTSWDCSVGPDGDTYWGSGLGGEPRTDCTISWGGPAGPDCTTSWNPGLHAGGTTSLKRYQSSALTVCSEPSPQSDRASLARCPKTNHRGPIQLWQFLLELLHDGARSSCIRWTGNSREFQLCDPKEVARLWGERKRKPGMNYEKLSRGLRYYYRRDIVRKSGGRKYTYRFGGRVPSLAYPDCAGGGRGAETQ
# Summary of the method: as §1
# [16] = molecular target: T10, ELF3 (Homo sapiens, UniProt P78545 1-371); settings: protein: recombinant; tags: N-terminal GST; dsDNA, one strand shown
# T10 sequence: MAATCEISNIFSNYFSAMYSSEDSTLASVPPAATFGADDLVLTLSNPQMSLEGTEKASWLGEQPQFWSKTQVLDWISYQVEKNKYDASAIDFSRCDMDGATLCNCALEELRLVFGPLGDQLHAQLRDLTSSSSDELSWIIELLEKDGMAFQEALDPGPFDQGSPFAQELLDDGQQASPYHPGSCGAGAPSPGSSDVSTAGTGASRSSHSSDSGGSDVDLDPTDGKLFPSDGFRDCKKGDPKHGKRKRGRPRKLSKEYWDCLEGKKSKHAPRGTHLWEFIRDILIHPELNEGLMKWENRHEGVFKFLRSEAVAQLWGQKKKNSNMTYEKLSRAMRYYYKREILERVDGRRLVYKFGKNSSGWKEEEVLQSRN
# Summary of the method: as §1
# [17] = molecular target: ETV1 (Homo sapiens, UniProt P50549 1-477); settings: protein: recombinant; tags: N-terminal GST; dsDNA, one strand shown
# Sequence of ETV1 (P50549 whole entry): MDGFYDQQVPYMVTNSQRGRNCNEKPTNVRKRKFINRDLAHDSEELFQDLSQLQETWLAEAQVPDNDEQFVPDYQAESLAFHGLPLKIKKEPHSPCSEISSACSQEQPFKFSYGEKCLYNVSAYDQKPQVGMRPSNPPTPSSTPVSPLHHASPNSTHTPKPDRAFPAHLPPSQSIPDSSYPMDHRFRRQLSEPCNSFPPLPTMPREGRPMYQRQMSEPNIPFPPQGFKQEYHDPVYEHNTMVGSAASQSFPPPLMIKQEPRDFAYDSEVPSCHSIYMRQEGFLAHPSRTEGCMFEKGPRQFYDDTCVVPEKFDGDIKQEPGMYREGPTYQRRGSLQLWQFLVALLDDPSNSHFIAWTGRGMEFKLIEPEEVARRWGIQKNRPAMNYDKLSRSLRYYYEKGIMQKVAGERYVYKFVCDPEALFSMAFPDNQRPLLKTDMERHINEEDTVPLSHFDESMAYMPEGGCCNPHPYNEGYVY
# Summary of the method: as §1
sequence,measurement,setting,value
TGCGTT,binding signal,[1],"1.04 fold enrichment (6-mer frequency, TF over GST control)"
same,binding signal,[2],"1.09 fold enrichment (6-mer frequency, TF over GST control)"
same,binding signal,[3],"1.17 fold enrichment (6-mer frequency, TF over GST control)"
same,binding signal,[4],"1.12 fold enrichment (6-mer frequency, TF over GST control)"
same,binding signal,[5],"1.12 fold enrichment (6-mer frequency, TF over GST control)"
same,binding signal,[6],"1.08 fold enrichment (6-mer frequency, TF over GST control)"
same,binding signal,[7],"1.1 fold enrichment (6-mer frequency, TF over GST control)"
same,binding signal,[8],"1.11 fold enrichment (6-mer frequency, TF over GST control)"
same,binding signal,[9],"1.13 fold enrichment (6-mer frequency, TF over GST control)"
same,binding signal,[10],"1.07 fold enrichment (6-mer frequency, TF over GST control)"
same,binding signal,[11],"1 fold enrichment (6-mer frequency, TF over GST control)"
same,binding signal,[12],"1.13 fold enrichment (6-mer frequency, TF over GST control)"
same,binding signal,[13],"1.05 fold enrichment (6-mer frequency, TF over GST control)"
same,binding signal,[14],"1.19 fold enrichment (6-mer frequency, TF over GST control)"
same,binding signal,[15],"1.16 fold enrichment (6-mer frequency, TF over GST control)"
same,binding signal,[16],"1.25 fold enrichment (6-mer frequency, TF over GST control)"
same,binding signal,[17],"1.02 fold enrichment (6-mer frequency, TF over GST control)"
